Measured values: the supplement of paper PMC11732987, “Enantioselective OTUD7B fragment discovery through chemoproteomics screening and high-throughput optimisation” (Communications Chemistry, 2025)

Assays:
Assay in all cases: log2 ratio of Biotin-Ahx-Ub-VS probe labelling (fragment/DMSO); higher = less target engagement (more negative = stronger competition), active = hit call of the paper (q ≤ 0.05, log2 ratio ≤ -1)
Details in all cases: compound concentration: 200 uM; treatment time: 3 h
USP19 = target: T1, USP19 (UniProt O94966)
T1 sequence (whole entry): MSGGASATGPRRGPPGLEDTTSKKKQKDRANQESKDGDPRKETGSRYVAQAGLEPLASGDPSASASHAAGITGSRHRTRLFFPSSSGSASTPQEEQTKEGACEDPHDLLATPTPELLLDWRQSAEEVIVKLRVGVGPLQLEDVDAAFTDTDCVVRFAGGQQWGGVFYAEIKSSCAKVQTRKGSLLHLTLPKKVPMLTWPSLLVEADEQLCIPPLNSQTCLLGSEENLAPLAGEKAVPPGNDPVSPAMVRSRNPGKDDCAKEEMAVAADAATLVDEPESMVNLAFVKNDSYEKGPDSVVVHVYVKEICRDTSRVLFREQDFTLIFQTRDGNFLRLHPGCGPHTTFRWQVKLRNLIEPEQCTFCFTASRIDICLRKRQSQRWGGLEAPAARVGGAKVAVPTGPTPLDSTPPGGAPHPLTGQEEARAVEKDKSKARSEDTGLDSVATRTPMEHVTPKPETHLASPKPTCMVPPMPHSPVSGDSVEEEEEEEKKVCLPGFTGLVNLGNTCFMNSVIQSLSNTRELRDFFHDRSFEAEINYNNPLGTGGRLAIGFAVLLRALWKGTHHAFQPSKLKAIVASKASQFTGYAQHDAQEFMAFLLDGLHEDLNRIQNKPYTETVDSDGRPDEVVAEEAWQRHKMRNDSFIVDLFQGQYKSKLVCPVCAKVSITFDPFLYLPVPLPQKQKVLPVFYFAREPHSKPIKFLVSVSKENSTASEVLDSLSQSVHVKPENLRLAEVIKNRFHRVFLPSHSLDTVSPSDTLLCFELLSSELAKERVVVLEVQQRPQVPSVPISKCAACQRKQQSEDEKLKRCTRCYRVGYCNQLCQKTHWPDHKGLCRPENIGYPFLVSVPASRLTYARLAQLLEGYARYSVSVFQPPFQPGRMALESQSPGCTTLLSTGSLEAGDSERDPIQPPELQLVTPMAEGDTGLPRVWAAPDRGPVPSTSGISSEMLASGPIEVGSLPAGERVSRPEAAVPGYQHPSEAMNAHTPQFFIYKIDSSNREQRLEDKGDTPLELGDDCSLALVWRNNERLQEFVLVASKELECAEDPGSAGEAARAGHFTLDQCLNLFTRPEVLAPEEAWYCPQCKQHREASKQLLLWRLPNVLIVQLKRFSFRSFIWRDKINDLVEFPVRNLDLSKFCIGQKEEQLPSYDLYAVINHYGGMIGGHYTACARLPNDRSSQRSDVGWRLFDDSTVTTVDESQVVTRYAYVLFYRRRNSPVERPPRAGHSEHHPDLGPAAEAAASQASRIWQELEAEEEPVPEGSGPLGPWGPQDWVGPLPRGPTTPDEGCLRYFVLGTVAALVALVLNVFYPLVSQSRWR
How it was run: (§1)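 HEK293T lysate in Tris/CHAPS/IGEPAL buffer with protease inhibitors (495 µg per sample) was given fragment at 200 µM or vehicle for 3 h, in triplicate. It then received Biotin-Ahx-Ub-VS at 0.5 µM final for 1 h. Labelled DUBs were NeutrAvidin-enriched, digested with LysC and trypsin, and run by diaPASEF LC-MS/MS. Values are average log2 fragment/vehicle ratios by unpaired t-test on global-median-normalised Spectronaut quantities of proteins with ≥2 unique peptides.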

USP24 = USP24 (UniProt Q9UPU5)
Chain of USP24 (Q9UPU5 whole entry): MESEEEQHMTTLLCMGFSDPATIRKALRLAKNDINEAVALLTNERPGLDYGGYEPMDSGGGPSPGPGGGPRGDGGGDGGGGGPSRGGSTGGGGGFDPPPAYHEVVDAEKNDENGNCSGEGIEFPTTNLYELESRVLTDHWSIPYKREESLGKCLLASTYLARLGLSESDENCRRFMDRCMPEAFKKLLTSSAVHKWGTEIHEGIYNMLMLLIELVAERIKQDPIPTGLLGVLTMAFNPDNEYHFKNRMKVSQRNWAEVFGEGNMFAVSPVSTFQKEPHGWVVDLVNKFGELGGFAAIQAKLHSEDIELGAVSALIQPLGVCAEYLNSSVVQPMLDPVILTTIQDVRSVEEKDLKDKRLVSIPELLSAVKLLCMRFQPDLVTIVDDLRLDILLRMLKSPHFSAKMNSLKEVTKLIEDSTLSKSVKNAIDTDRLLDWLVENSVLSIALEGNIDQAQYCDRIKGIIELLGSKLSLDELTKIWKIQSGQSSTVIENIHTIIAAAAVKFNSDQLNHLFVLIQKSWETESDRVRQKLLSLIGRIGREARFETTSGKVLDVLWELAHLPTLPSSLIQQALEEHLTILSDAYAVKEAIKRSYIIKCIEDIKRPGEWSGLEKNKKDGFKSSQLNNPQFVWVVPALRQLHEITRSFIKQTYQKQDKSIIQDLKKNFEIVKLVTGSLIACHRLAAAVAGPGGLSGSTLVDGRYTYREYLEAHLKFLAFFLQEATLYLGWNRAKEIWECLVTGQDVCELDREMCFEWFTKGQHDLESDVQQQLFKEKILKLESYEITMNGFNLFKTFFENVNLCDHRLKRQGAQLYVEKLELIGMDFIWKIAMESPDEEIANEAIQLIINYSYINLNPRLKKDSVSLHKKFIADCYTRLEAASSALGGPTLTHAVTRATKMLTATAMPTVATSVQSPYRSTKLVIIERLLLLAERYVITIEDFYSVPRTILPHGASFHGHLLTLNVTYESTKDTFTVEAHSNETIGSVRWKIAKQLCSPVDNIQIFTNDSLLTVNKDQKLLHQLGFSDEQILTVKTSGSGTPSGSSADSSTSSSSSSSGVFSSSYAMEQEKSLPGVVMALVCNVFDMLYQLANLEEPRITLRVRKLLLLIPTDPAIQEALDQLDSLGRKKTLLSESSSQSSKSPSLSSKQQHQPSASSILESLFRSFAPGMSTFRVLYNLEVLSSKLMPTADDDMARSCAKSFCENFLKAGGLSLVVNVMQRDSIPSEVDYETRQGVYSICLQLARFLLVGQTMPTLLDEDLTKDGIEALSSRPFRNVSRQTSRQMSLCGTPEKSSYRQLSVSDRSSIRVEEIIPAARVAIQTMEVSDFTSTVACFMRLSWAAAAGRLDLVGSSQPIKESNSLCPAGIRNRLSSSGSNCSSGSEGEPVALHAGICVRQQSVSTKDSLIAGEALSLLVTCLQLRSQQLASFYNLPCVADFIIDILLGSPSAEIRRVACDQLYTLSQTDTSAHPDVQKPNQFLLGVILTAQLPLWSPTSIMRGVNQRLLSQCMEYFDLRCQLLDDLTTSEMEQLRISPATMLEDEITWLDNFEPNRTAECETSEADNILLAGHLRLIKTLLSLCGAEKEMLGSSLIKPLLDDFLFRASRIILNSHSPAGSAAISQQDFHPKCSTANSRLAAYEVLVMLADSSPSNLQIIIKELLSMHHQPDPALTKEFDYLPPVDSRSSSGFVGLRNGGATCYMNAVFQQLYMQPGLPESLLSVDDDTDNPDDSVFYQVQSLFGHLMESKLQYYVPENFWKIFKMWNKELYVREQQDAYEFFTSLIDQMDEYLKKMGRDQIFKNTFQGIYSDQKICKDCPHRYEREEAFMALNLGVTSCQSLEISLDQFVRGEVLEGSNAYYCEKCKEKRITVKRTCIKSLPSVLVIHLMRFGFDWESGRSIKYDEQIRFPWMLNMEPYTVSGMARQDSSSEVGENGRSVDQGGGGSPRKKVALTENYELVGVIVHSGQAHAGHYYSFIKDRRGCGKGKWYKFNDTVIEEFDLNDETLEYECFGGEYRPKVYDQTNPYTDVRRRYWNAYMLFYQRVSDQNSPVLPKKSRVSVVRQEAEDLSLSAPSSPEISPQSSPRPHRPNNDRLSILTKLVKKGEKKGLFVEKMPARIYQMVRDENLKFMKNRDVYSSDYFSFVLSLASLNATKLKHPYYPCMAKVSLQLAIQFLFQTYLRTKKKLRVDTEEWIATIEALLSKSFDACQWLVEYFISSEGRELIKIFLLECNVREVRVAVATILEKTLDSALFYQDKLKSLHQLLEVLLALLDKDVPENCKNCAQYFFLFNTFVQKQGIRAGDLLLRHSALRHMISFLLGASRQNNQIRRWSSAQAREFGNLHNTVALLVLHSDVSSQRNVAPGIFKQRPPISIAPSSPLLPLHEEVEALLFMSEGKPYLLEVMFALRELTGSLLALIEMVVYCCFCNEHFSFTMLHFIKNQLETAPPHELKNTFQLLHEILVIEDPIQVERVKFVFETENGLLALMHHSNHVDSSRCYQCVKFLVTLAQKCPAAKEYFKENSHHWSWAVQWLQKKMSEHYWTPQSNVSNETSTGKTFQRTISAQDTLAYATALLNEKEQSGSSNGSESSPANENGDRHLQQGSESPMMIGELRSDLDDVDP
How it was run: as §1

USP25 = target: T2, USP25 (UniProt Q9UHP3)
T2 sequence (whole entry): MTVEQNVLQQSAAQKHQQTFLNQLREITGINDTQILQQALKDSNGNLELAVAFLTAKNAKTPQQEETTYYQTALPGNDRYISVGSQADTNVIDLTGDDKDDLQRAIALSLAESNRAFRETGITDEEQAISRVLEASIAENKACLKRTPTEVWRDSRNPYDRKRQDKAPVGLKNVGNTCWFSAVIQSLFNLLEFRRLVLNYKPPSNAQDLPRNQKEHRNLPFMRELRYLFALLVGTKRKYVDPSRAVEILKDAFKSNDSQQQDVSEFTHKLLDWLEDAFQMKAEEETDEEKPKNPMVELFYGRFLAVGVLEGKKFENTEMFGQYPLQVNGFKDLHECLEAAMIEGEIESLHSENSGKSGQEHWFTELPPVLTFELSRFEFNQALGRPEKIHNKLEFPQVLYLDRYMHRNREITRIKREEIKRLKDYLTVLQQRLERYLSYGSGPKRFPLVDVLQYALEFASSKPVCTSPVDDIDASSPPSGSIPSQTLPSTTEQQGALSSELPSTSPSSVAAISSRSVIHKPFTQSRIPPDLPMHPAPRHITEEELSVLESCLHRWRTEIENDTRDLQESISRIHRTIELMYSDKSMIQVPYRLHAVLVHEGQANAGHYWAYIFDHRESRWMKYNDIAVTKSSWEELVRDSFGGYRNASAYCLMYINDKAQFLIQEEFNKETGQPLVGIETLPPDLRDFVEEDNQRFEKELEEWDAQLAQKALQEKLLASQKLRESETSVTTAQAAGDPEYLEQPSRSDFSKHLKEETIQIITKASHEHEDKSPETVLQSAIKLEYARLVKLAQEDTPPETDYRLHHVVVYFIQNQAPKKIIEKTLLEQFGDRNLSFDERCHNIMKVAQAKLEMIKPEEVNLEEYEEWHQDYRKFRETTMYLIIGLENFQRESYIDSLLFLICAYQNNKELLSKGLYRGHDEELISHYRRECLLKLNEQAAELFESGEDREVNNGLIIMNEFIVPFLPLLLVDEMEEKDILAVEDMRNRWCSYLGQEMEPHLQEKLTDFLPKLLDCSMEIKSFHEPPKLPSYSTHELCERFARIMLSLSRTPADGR
How it was run: as §1

USP28 = target: T3, USP28 (UniProt Q96RU2)
T3 sequence (whole entry): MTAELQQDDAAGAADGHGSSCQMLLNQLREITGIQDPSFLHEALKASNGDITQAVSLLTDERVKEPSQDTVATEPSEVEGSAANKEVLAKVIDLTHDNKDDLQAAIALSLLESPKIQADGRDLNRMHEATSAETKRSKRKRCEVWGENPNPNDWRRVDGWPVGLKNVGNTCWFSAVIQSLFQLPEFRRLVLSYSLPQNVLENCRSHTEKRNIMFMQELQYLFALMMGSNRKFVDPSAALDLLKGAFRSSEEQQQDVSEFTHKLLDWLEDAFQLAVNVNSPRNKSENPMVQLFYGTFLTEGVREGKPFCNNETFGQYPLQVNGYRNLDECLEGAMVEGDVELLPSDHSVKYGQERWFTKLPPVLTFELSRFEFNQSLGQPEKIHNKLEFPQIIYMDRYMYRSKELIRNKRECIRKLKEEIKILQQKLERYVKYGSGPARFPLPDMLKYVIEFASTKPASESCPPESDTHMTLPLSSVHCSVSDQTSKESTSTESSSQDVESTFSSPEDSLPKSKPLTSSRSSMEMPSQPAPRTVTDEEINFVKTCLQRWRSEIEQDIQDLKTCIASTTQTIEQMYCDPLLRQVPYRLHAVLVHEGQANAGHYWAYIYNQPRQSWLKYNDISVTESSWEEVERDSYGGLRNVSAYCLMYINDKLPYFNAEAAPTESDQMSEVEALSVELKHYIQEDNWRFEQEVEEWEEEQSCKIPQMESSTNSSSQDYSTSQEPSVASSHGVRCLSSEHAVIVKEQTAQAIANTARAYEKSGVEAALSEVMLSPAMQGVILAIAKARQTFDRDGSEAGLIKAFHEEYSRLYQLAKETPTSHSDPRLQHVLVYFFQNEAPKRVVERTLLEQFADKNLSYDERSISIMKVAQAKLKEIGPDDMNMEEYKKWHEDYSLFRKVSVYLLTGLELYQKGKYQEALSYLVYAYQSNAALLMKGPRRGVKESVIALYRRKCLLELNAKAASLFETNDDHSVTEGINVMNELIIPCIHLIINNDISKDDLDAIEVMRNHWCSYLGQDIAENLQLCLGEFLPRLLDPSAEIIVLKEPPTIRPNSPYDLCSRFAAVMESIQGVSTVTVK
How it was run: as §1

Measured: log2 ratio of Biotin-Ahx-Ub-VS probe labelling

CCc1c[nH]c(CNC(=O)CCl)n1.Cl
inactive: USP19 -0.279 | USP24 -0.668 | USP25 -0.182 | USP28 -0.44
